Shown are actives, neighbours in structure and some others; about 1.1% of the full set was active somewhere.
LDHA inh – qHTS assay for inhibitors of human lactate dehydrogenase | L-lactate dehydrogenase A chain (Homo sapiens), P00338 | purified LDHA, NADH/diaphorase-resazurin fluorescence; stronger effect = lower value | activity change, % (values are at about 110 or 230 µM) | 0.15% of 480,000 active | AID 1347041, 2019; in the data active = activity change below about -30%; inconclusive = mostly about -25% to -30%;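 also: plate controls were DMSO wells for no effect and wells without enzyme for full effect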
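Resorufin fluorescence (ex540/em590), read at 0 and 20 min after diaphorase/resazurin addition, reports the NADH left after a 5 min room-temperature reaction of 2 nM human LDH5 with 0.06 mM NADH and 0.2 mM pyruvate.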
p53 reactivator – qHTS assay for re-activators of p53 using a Luc reporter; H1299 p53-A138V BP100-luciferase reporter, luminescence, 24 h; Potency, µM (top dose mostly 92.2 µM), for the others: at the highest dose activity change, positive = activation, actives largely listed as activators; 0.063% of 320,000 active; AID 504706, 2011; also: potency is read from the fitted curve at half-maximal effect; % of control where 0% means no effect; nearly all actives have a fitted effect of over 45% in size
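H1299 (p53-null), stable ts p53-A138V + BP100-Luc; 1000 cells/well, Opti-MEM/10% FBS; cpd 4 pt, 1:5; 24 h, 37 deg C, 5% CO2; detection reagent 10 min RT; luminescence.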
PTHR1 ag – qHTS for PTHR1 Agonists: Primary Screen. Parathyroid hormone/parathyroid hormone-related peptide receptor (Homo sapiens), Q03431. 0.075% of 410,000 active. HEK293 GP2 PTHR1 cells, GloSensor cAMP luminescence, 1 h. AID 743266, 2014. Potency, µM (titrated, usually from 115 µM), for the others: at the highest dose activation, actives largely listed as activators; also: potency is read from the fitted curve at half-maximal effect; nearly all actives have a fitted effect of over 55% in size
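HEK-293-derived GP2 cells expressing PTHR1 and a GloSensor cAMP reporter, 3,000/well, plated overnight, given luciferin plus IBMX (each 0.5 mM as added) for 1 h at 37 °C, then compound for 1 h at 37 °C. Luminescence was read after 15 min at room temperature.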
BRCA1 expr up – qHTS Assay to Identify Small Molecule Activators of BRCA1 Expression; MCF7-BRCA1-FFLuc reporter, luminescence, 48 h; response scale: scaled: vehicle 0%, 10 µM genistein 100%; Potency, µM (titrated, usually from 46.1 µM), for the others: at the top dose activation, most hits filed as activators; 1.1% of 380,000 active; AID 624202, 2012; also: potency is read from the fitted curve at half-maximal effect; nearly all actives have a fitted effect of over 80% in size
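Cells: MCF7-BRCA1-FFLuc, 2000/well. Exposure: 48 h, 37 °C, 5% CO2. Read: luminescence, 15 min post-substrate. Controls: genistein 10 microM (maximal activation), DMSO (neutral).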
RGS4 inhibitor – Inhibitors of Regulator of G Protein Signaling (RGS) 4: qHTS | Transcreener GDP fluorescence polarization, RGS4-accelerated GTP hydrolysis | Potency, µM (doses to about 114 µM), inactives show at the top dose activity change, negative = inhibition, actives largely listed as inhibitors | 0.039% of 390,000 active | Regulator of G-protein signaling 4 (Homo sapiens), P49798; also: potency is read from the fitted curve at half-maximal effect; % is scaled to controls: 0 for no effect and ±100 for the full control effect; nearly all actives have a fitted effect of over 75% in size
Target sequence (P49798 whole entry, looked up): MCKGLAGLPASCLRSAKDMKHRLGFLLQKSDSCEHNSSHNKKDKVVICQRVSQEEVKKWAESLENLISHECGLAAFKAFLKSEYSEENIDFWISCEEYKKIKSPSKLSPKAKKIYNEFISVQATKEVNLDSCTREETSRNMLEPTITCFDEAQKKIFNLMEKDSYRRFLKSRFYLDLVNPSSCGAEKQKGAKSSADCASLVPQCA
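MLSMR compounds (23 nl, pin-transferred) preincubated 10 min at room temperature with a 500nM (2x) first reagent, then RGS4 at 900nM (2x) plus Transcreener GDP mix added; fluorescence polarization (620/688 nm) read before and after 90 min at 30 °C.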
The depositor's hits bear a star; ! = not active in a repeat; [ ] = dose if it differs, or a comment. Unless noted, calls follow the shape of the dose curve; as a rule, active = well fitted curve in the direction sought with a large enough effect; inconclusive = small, poorly fitted or top-dose-only effect, or another doubt; inactive = no such curve, though single readings can be large; an effect the other way counts as inactive or inconclusive.

What do the screens show for `Cc1ccc(C(=O)Nc2ccc3c(c2)nc(CCNC(=O)c2ccco2)n3C)cc1`?
LDHA inh: -4; p53 reactivator: 14%; PTHR1 ag: -77%; BRCA1 expr up: 7.1µM*; RGS4 inhibitor: -18%

Results for CC1C/C(=C/c2ccco2)C(=O)/C(=C/c2ccco2)C1 (configuration not stated) ?
p53 reactivator: -21%

How did CC(=O)N(c1ccc(N(C(C)=O)S(=O)(=O)c2ccccc2)cc1)S(=O)(=O)c1ccccc1 do in these assays?
LDHA inh: -66*; p53 reactivator: -2%; PTHR1 ag: -19%; BRCA1 expr up: -16%; RGS4 inhibitor: -2%

Results for O=C(O)c1cccc(NC(=O)c2cccc(S(=O)(=O)Nc3cccc(C(=O)O)c3)c2)c1 ?
LDHA inh: -2; PTHR1 ag: inactive; RGS4 inhibitor: -12%

What do the screens show for `O=C(CCCC(=O)OCC(=O)c1ccc([N+](=O)[O-])cc1)Nc1cc(C(F)(F)F)ccc1Cl`?
LDHA inh: 6

How did Cc1ccccc1Oc1ccc2c(c1)[C@@H]1C[C@H](N(C)C(=O)c3cccnc3)[C@H]([C@H](C)O)C(=O)N1CC2 do in these assays?
LDHA inh: -32*; PTHR1 ag: -5%; BRCA1 expr up: 0%

What do the screens show for `O=C(NNC(=S)Nc1ccccc1)c1ccccc1Br`?
LDHA inh: 12

How did Cc1cccc(C)c1OCc1cc(C(=O)N2CCC(c3ccccc3)CC2)no1 do in these assays?
LDHA inh: -1; p53 reactivator: inconclusive; PTHR1 ag: -13%; BRCA1 expr up: inconclusive; RGS4 inhibitor: -4%

Results for O=C(Nc1ccsn1)c1ccc(Cl)cc1Cl ?
LDHA inh: -3; p53 reactivator: 5%; PTHR1 ag: -12%; BRCA1 expr up: 2.5µM*; RGS4 inhibitor: 16%

How did OC(c1ccc(F)cc1)c1nc(/C=C/c2ccccc2)cs1 (configuration not stated) do in these assays?
LDHA inh: -3; PTHR1 ag: -8%; BRCA1 expr up: 85%

How did COc1cc(N)c(Cl)cc1C(=O)CCC1CCN(CCNS(C)(=O)=O)CC1 do in these assays?
RGS4 inhibitor: 38µM*!

What do the screens show for `C/C(=N\NC(=O)c1cccc(Br)c1)c1ccc(Br)cc1`?
LDHA inh: -6; p53 reactivator: -5%; PTHR1 ag: 4%[57.5 µM]; BRCA1 expr up: 7%; RGS4 inhibitor: 24%

Results for COCCNC(=O)c1cc(-c2cccc(OC)c2)on1 ?
LDHA inh: -3; p53 reactivator: 14%; PTHR1 ag: -55%; BRCA1 expr up: inconclusive; RGS4 inhibitor: 20%

Results for CCN(CC)CCCNC(=O)CCC(=O)Nc1ccc2nc(N3CCC(C)CC3)cc(C)c2c1 ?
LDHA inh: 1; p53 reactivator: inconclusive; PTHR1 ag: inactive; BRCA1 expr up: -4%; RGS4 inhibitor: -8%

How did CCC(C)NC(=O)/C=C/c1cccs1 (configuration not stated) do in these assays?
LDHA inh: -13; p53 reactivator: inconclusive; PTHR1 ag: inactive; BRCA1 expr up: 2%; RGS4 inhibitor: 6%

What do the screens show for `CCOc1ccc(NC(=O)c2ccncc2)cc1`?
LDHA inh: -6; p53 reactivator: 18%; PTHR1 ag: -1%[57.5 µM]; BRCA1 expr up: -2%; RGS4 inhibitor: -3%

Results for Cc1cc(C(=O)Nc2cccnc2)no1 ?
LDHA inh: -7; p53 reactivator: 19%; PTHR1 ag: -9%; BRCA1 expr up: 2%; RGS4 inhibitor: 16%

How did COc1cccc(-c2csc(NC(C)=O)n2)c1 do in these assays?
LDHA inh: -6; p53 reactivator: 8%; PTHR1 ag: inactive; BRCA1 expr up: 13µM*; RGS4 inhibitor: -35%

Results for CC1CCCCN1C(=O)CSc1nnc(-c2ccccc2F)o1 (configuration not stated) ?
LDHA inh: -10; p53 reactivator: inconclusive; PTHR1 ag: -18%; BRCA1 expr up: 3.2µM*; RGS4 inhibitor: 17%

Results for CCOC(=O)c1nn(-c2ccc3c(c2)OCO3)cc1O ?
LDHA inh: -3; p53 reactivator: 24%; PTHR1 ag: -7%[57.5 µM]; BRCA1 expr up: 3.2µM*; RGS4 inhibitor: -4%

Results for O=C(Nc1ccc2c(c1)OCO2)c1cccc(Cl)c1 ?
LDHA inh: -7; p53 reactivator: inconclusive; PTHR1 ag: -25%[57.5 µM]; BRCA1 expr up: 11µM*; RGS4 inhibitor: -14%

Results for CCOC(=O)c1cc2c(nc1NC(=S)NCc1ccccc1)CCCC2 ?
LDHA inh: -12; p53 reactivator: inconclusive; PTHR1 ag: inactive; BRCA1 expr up: 4.5µM*; RGS4 inhibitor: 22%

Results for CCOCCOC(=O)C(C)Oc1ccc2c(=O)c(-c3ccccc3OC)c(C(F)(F)F)oc2c1 (configuration not stated) ?
LDHA inh: 5

How did Cc1c(CC(=O)Nc2ccc3c(c2)OCO3)c(=O)oc2c(C)c(O)ccc12 do in these assays?
LDHA inh: 13

How did COc1ccc(NC(=O)c2coc(C)c2)cc1 do in these assays?
LDHA inh: 1; p53 reactivator: inconclusive; PTHR1 ag: inactive; BRCA1 expr up: 5.6µM*; RGS4 inhibitor: 3%

What do the screens show for `COc1ccccc1/C=C/C(=O)NC(=S)Nc1ccccn1`?
LDHA inh: -5; p53 reactivator: inconclusive; PTHR1 ag: -6%; BRCA1 expr up: -19%; RGS4 inhibitor: -5%

What do the screens show for `C#CCNC(=O)/C=C/c1ccc(C)cc1`?
LDHA inh: -5; p53 reactivator: inconclusive; PTHR1 ag: -4%; BRCA1 expr up: 11µM*; RGS4 inhibitor: 23%

How did CCOc1nc2ccccc2nc1N1CCC(C(=O)Nc2ccc(C(C)=O)cc2)CC1 do in these assays?
LDHA inh: -6

What do the screens show for `N#CC1=C(N)n2ncnc2NC1c1ccccc1Cl` (configuration not stated)?
LDHA inh: -11

How did CC1=C(C(=O)OC(C)(C)C)C(c2ccc(C(C)C)cc2)NC(=S)N1 (configuration not stated) do in these assays?
LDHA inh: 3

How did Cc1ccc(COn2c(-c3ccc(Cl)cc3)nc3ccc([N+](=O)[O-])cc32)cc1 do in these assays?
LDHA inh: -11; p53 reactivator: inconclusive; PTHR1 ag: -20%[57.5 µM]; BRCA1 expr up: 10µM*; RGS4 inhibitor: 42%

How did N/C(=N\OC(=O)c1ccc2ccccc2c1)c1ccncc1 do in these assays?
LDHA inh: -1; p53 reactivator: 13%; PTHR1 ag: -36%; BRCA1 expr up: inconclusive; RGS4 inhibitor: -13%

Results for COC(=O)N/N=C/c1ccccc1OC(C)=O ?
LDHA inh: -10

What do the screens show for `CC1(C)CC(=O)C(C=Nc2ccccc2)C(=O)C1`?
LDHA inh: 0

Results for O=C(Nc1ccccc1)N1CCN(c2ccccc2Cl)CC1 ?
LDHA inh: -4

Results for O=c1c2ccccc2nc2ccc(NCc3cccs3)nn12 ?
LDHA inh: -5; p53 reactivator: 29%; PTHR1 ag: -1%; BRCA1 expr up: 11µM*; RGS4 inhibitor: 6%

How did CC(=O)N(c1ccc(C)cc1)S(=O)(=O)c1ccc(Cl)cc1 do in these assays?
LDHA inh: -5; p53 reactivator: 0%; PTHR1 ag: inactive; BRCA1 expr up: -7%; RGS4 inhibitor: 2%

Assay outcomes as filed in PubChem BioAssay.
